This is a sample that favours compounds with a hit; in the whole collection about 3.4% have one here.
Wnt act: activators of Wnt/beta-catenin signaling | Wnt/beta-catenin reporter cell assay, activator, plate reader | activation, % at 9.35 µM | actives 1.2% (n = 300,000); in the data active = activation above about 30%, passing the limit was not always enough; inconclusive = no clear call, values can overlap the other calls
esBAF inh: SWI/SNF esBAF complex inhibition | mouse ES cells, Bmi1-luciferase knock-in reporter, 24 h; 100% = twice the neutral-well signal | reporter increase, % at 12.5 µM | actives 2% (n = 350,000) | AID 602393; in the data active = activation above about 40%; inconclusive = no clear call, values can overlap the other calls;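 note: a rise in the Bmi1 reporter signal indicates esBAF inhibition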
miR122 inh: blocks miR-122 activity in Huh7 sensor cells; Huh7 miR-122 Renilla luciferase sensor, 48 h; neutral wells = 0, positive control = 100; activation (reporter increase), % at 12.5 µM; actives 0.3% (n = 340,000);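 active = mean replicate activation score at least 90 and every replicate individually at or above 90; inconclusive = only one of the two criteria met; inactive = neither criterion met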;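 note: higher luciferase means less miR-122 activity so hits act as miR-122 inhibitors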
MITF act: MITF TRPM1 promoter activation in melanoma cells | SK-MEL-5 TRPM1-promoter luciferase, 24 h; % of positive control, neutral wells = 0 | AID 588334 | actives 0.75% (n = 300,000) | activation, % at 12.5 µM;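 active = mean activation of at least 80% with every replicate also reaching 80%; inconclusive = mean reaches 80% but some replicate falls short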
HIV Env fusion: blocks HIV Env-driven cell-cell fusion | HeLa-JRFL Env/CEM21 cell fusion, luciferase | inhibition, % at 12.3 µM | actives 1.1% (n = 360,000);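 active = mean replicate inhibition score of at least 50 and every replicate individually at or above 50; inconclusive = only one of the two criteria met; inactive = mean below 50 and not all replicates reaching 50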
Numbers stand for hits; n = inactive; u = inconclusive; x = no result shown; [ ] = dose if it differs, or a comment.

SMILES	Wnt act	esBAF inh	miR122 inh	MITF act	HIV Env fusion
CNc1oc(-c2ccc(OCc3ccccc3)cc2)nc1C#N	x	69	n	n	x
Fc1ccc2c(Cl)c(-c3nnc(-c4cccs4)o3)sc2c1	44.0	n	n	x	n
CC1CCN(C(=O)COC(=O)c2ccc3c(c2)OCO3)CC1	n	48	n	n	n
CC(=O)Nc1c(C#N)c(-c2ccccc2)c(C#N)c(=O)n1-c1ccc(C)cc1	n	n	n	x	n
COc1ccccc1CNC(=O)C[C@H]1C[C@@H]2c3cc(NS(=O)(=O)c4ccc(F)cc4)ccc3O[C@@H]2[C@@H](CO)O1	x	n	n	x	55[16.7 µM]
O=C(c1cc(-c2cccc(O)c2)on1)N1CCCCCC1	37	n	n	93	n
COc1ccc(NC(=O)Nc2ccc3c(c2)C(=O)N([C@H](C)CO)C[C@H](C)[C@@H](CN(C)C(=O)NC(C)C)OCCCC[C@H](C)O3)cc1	x	n	n	x	n
CCS(=O)(=O)Nc1ccc2c(c1)C(=O)N(C)[C@H]1CC[C@@H](CC(=O)NCCOC)O[C@H]1CO2	x	n	x	x	n
CSc1ccccc1NC(=O)COc1ccc2c(c1)OCO2	n	n	x	n	x
Cc1ccccc1OCc1nc2c3c(ncn2n1)-c1ccccc1CC31CCCC1	x	n	n	n	n
C[C@H](CO)N1C[C@H](C)[C@H](CN(C)C)Oc2ccc(NC(=O)Cc3cn(C)c4ccccc34)cc2C1=O	x	n	n	x	x
Cc1cc(/C=C2\C(=N)N3N=CSC3=NC2=O)c(C)n1Cc1ccccc1	36	n	x	n	n
CC(=Nc1cccc(O)c1)c1sc2ccccc2c1O	n	82	n	n	x
COc1ccccc1C(=O)O/N=C(\N)c1ccccn1	53.9	n	n	x	n
O=S(=O)(NCCc1ccccc1)c1ccc(F)cc1Br	n	n	u	n	n
CC(=O)Nc1cccc(NC(=O)c2ccc3[nH]c(C)c(C)c3c2)c1	n	49	n	n	n
Cn1c(N)c(S(=O)(=O)N2CCCC2)c(=O)n(C)c1=O	30	n	n	n	n
Cc1ccc(/C=N/Nc2ccc(Cl)nn2)cc1	37	x	x	95	n
O=C(CNC(=O)c1ccc(Br)cc1)NCC(=O)OCc1ccc(Cl)cc1	n	n	n	n	n
CC(=O)Nc1ccc(CNc2nc(NC(C)C)nc3cc(-c4ccccc4)sc23)cc1	n	n	n	x	n
O=C(C[C@@H]1CC[C@H](NS(=O)(=O)c2ccc(F)cc2)[C@@H](CO)O1)N1CCc2ccccc2C1	x	n	x	x	n
c1ccc2c(C3OCC4(CCCCC4)CO3)cccc2c1	n	45	n	x	x
Cc1noc(C)c1S(=O)(=O)N(CC(=O)Nc1ccc2c(c1)OCO2)c1ccc(C(C)C)cc1	n	n	n	n	n
COCCn1c(=S)[nH]c2cc(C(=O)N3CCN(Cc4ccc5c(c4)OCO5)CC3)ccc2c1=O	n	n	n	x	86
O=C(O)CSc1nc2sc3c(c2c(=O)n1-c1ccccc1)CCC3	n	n	n	n	n
SMILES	Wnt act	esBAF inh	miR122 inh	MITF act	HIV Env fusion
COc1cc2c(cc1OC)C1CCc3cc4c(cc3C1N=C2)OCO4 (configuration not stated)	50.5	n	n	x	n
O=C(C[C@H]1CC[C@H]2[C@@H](COC[C@@H](O)CN2S(=O)(=O)c2ccc(F)cc2)O1)NCc1ccncn1	x	n	n	x	x
O=C(NNc1ccccc1F)c1ccccc1	n	x	n	x	n
Cc1ccc(/C=C\c2nccc3c2[nH]c2ccccc23)cc1	n	55	n	n	n
O=C(NC(=O)c1ccccc1)Nc1ccc(Cl)cn1	35	n	x	n	n
COCC1CCN(C(=O)c2cc(COc3cc(C)c(Cl)c(C)c3)on2)C1 (configuration not stated)	n	64	n	n	n
CCOc1ccc(Br)cc1CC(=O)O	n	n	n	n	x
CCc1cc2c(=O)c(-c3nc4ccccc4[nH]3)coc2cc1OC(=O)N1CCOCC1	n	68	n	n	n
Cc1nc(NCc2ccccc2)sc1C(=O)Nc1ccccc1	n	59.0	n	n	n
C[C@@H]1CN([C@@H](C)CO)C(=O)c2cc(NC(=O)Nc3cccc4ccccc34)ccc2O[C@@H]1CN(C)Cc1ccc(Oc2ccccc2)cc1	x	n	n	x	n
COCC(=O)Nc1ccc2c(c1)[C@H]1C[C@H](CC(=O)NCc3cc(F)ccc3F)O[C@H](CO)[C@H]1O2	x	n	n	x	n
Cc1ccc(S(=O)(=O)Nc2ccc3c(c2)C(=O)N([C@@H](C)CO)C[C@@H](C)[C@@H](CN(C)C(=O)NC(C)C)OCCCC[C@@H](C)O3)cc1	x	n	n	x	n
CCOc1ccc(N(CC(=O)Nc2ccc(C)cc2)S(C)(=O)=O)cc1	n	80	n	n	n
CC1CCN(C(=O)COC(=O)c2n[nH]c3ccccc23)CC1	x	58	n	n	x
C(=N\NCc1ccccc1)/c1ccc2ncccc2c1	30.6	x	n	x	n
c1ccc(-c2ccc(C(c3ccccc3)n3ccnc3)cc2)cc1 (configuration not stated)	n	n	n	n	x
Cc1ccc(C(=O)Nc2ccc(N3CCOCC3)cc2)cc1	x	56.3	x	n	n
O=C(Nc1nc2ccsc2c(=O)s1)c1ccco1	42.7	x	n	x	n
C[C@@H]1CN([C@@H](C)CO)C(=O)c2cc(NC(=O)Nc3cccc4ccccc34)ccc2O[C@@H](C)CCCCO[C@@H]1CN(C)Cc1ccccc1	x	n	n	x	n
CCCN(CCC)C(=O)CSc1nc2ccccc2c(=O)n1C1CCCC1	x	n	n	x	65
Cc1cc(/C=C2/C(=O)NN(c3ccccc3)C2=O)c(C)n1-c1ccc(O)cc1	n	x	x	n	n
CCCCc1c(Cc2ccccc2)ncn1CCc1ccccc1OC	n	x	x	x	58
CN(CCC#N)C(=O)CC1(Cc2ccccc2)CCOC(C)(C)C1 (configuration not stated)	n	x	n	n	n
O=C(OCCO)c1c(-c2ccccc2)oc2c1C(OCCO)CCC2 (configuration not stated)	n	x	x	x	61
C[C@@H]1CCCCO[C@H](CN(C)C(=O)Nc2cccc3ccccc23)[C@H](C)CN([C@@H](C)CO)C(=O)c2cc(NC(=O)Nc3ccc4c(c3)OCO4)ccc2O1	x	n	n	x	n
SMILES	Wnt act	esBAF inh	miR122 inh	MITF act	HIV Env fusion
O=C(OCC(=O)N1CCCCC1)c1cccs1	n	48	x	83	n
COc1cccc(S(=O)(=O)N(C)C[C@H]2Oc3cc(C4=CCCCC4)ccc3S(=O)(=O)N([C@H](C)CO)C[C@H]2C)c1	x	n	n	x	69[16.7 µM]
Brc1cccc(-c2nc3ccc(Br)cn3c2Cc2ccsc2)c1	n	63	n	x	n
Cc1csc(NC(=O)c2cc3c(s2)-c2ccccc2OC3)n1	u	86	n	n	n
CNC(=O)C[C@@H]1CC[C@H]2[C@H](COc3ccc(NC(=O)c4ccc(OC)cc4)cc3C(=O)N2C)O1	x	n	n	x	n
CCCOc1ccc(-c2nc(N3CCN(C)CC3)c3ccccc3n2)cc1	46	n	n	125	n
C[C@@H]1CN([C@@H](C)CO)C(=O)c2cccc(NS(=O)(=O)c3ccc(Cl)cc3)c2O[C@@H]1CN(C)Cc1ccc(Cl)c(Cl)c1	x	n	n	x	u
CCN(N=O)c1ccc(C=C2C=Cc3ccccc32)cc1	41	x	x	97	n
O=c1[nH]ncc(N/N=C\c2cccnc2)c1Cl	n	x	x	n	n
O=C(Nc1ccc2oc(-c3ccc(Cl)c(Cl)c3)nc2c1)c1ncn[nH]1	42	52	n	n	n
C[C@H](CO)N1C[C@H](C)[C@@H](CN(C)S(=O)(=O)c2ccc(F)cc2)Oc2ccc(NC(=O)Nc3ccc(C(F)(F)F)cc3)cc2CC1=O	x	n	n	x	101[16.7 µM]

High-throughput results: PubChem BioAssay, Broad Institute
